Source: PubChem (several laboratories)
CRFR2-BP ag: agonists of CRF-BP/CRF-R2 complex, primary screen, cell-based, HEK293, calcium dye fluorescence, uHTS | 0.46% of 350,000 active | activation, % at 13.2 µM | calcium dye fluorescence (FLIPR); percent of saturating CRF peptide response | CRF-binding protein / CRF receptor 2 complex (human) | AID 588473, 2011;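 active = activation of at least 50%, plus an integration ratio under a set limit after plate pattern correction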
NR3A LBD binder: binders of NR3A ligand-binding domain, primary screen, biophysical, differential scanning fluorimetry, uHTS | Tm shift relative to glycine control, % at 25 µM | NR3A LBD differential scanning fluorimetry, Tm shift; 0% = protein alone, 100% = glycine-bound protein | AID 1259313, 2017 | 2.5% of 340,000 active;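 active = melting temperature shift of at least 10% of the positive control shift, at one fixed dose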
TMEM16A act: TMEM16A chloride channel activators or potentiators, primary screen, cell-based, HTS. Anoctamin-1 (Mus musculus), Q8BHY3. HEK293 TMEM16A/YFP-H148Q/I152L, iodide quench fluorescence; hits give low values. B-score at 10 µM. 0.3% of 340,000 active;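 active = fluorescence-ratio B-score plate-corrected deviation score at least 3 library SD below zero, with starting fluorescence score within 5 deviations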;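 also: channel opened by trigger with iodide after compound preincubation; score built on the fluorescence ratio of max minus min over baseline; more negative score means more quench and so TMEM16A activation or potentiation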
Target sequence (Q8BHY3 whole entry, looked up): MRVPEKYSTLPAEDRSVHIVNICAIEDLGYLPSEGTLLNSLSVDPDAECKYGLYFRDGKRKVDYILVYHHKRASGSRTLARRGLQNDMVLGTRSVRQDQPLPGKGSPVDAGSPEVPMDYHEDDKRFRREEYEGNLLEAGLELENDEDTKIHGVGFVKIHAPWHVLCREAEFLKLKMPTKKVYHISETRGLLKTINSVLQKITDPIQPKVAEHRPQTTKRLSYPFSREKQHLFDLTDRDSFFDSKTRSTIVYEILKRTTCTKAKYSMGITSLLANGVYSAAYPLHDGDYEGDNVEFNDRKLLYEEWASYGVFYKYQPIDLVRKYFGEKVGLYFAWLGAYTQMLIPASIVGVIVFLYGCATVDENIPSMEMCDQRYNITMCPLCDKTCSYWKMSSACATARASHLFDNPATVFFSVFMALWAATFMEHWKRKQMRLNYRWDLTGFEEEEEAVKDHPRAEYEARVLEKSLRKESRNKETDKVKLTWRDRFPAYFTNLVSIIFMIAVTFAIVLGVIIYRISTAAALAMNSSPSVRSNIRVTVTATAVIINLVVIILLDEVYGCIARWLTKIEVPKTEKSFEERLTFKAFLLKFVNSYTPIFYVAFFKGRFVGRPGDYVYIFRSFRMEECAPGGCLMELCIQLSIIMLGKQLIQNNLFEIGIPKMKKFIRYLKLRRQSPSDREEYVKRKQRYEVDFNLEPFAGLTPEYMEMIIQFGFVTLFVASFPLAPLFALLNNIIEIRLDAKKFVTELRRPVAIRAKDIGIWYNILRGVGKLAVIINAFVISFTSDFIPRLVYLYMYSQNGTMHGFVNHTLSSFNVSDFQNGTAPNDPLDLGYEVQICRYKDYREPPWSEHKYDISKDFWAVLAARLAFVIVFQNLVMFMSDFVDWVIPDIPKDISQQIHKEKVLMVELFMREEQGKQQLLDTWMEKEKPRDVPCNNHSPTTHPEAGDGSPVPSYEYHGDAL
CRFR2-BP antag: antagonists of CRF-BP/CRF-R2 complex, primary screen, cell-based, HEK293, calcium dye fluorescence, uHTS. CRF-induced calcium fluorescence. inhibition, % at 11.8 µM. 0.59% of 350,000 active. AID 588475, 2011;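 active = inhibition of the ligand-induced calcium signal above about 50% at the single tested concentration, limit read from the data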
ANO1 block: TMEM16A chloride channel inhibitors, primary screen, cell-based, HTS | HEK293 TMEM16A/YFP iodide influx fluorescence, ionomycin | 1.2% of 310,000 active | Anoctamin-1 (Mus musculus), Q8BHY3 | AID 588511, 2011 | normalized B-score (activity score, 25-100; higher = stronger inhibition) at 10 µM;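 active = ratio plate-corrected score three or more library SD toward inhibition, starting fluorescence score within five deviations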;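 also: score derived from kinetic fluorescence span divided by baseline fluorescence per well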
MPTP inh: mitochondrial permeability transition pore inhibitors, primary screen, biochemical, isolated mouse mitochondria, absorbance. Ca2+ swelling absorbance, 30 min. AID 602449, 2012. inhibition, % at 10 µM. 1.4% of 360,000 active;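 active = inhibition of 50% or more, scaled per plate between neutral and stimulator controls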
MPTP counter: fluorescence retest of MPTP screen hits in isolated mitochondria, single concentration. shares compounds with MPTP inh. inhibition, % at 10 µM. 78% of 5,000 active. membrane potential, Rhodamine 123 fluorescence; in the data active = inhibition above about 22%
MPTP swell DR: mitochondrial permeability transition pore inhibitors, dose response, biochemical, absorbance, uHTS hits; shares compounds with MPTP inh; isolated mitochondria swelling; IC50, µM; 58% of 780 active; AID 651561, 2012; in the data active = IC50 below about 20 µM
MPTP counter DR: fluorescent counter-screen in isolated mitochondria, dose response, counter-screen for MPTP inhibitor project, biochemical, fluorescence, uHTS hits; AID 651564, 2012; 49% of 780 active; shares compounds with MPTP inh; isolated mitochondria counterscreen, fluorescence read-out; IC50, µM; in the data active = IC50 below about 80 µM
Each line names hits and unclear results; the compound was inactive in the other large screens (follow-up assays come after a bar, where shown). Most compounds without a hit are left out; they make up all but 5.1% or so of the library.

COc1ccc(CCNC(=O)CSc2nc3ncccc3[nH]2)c(OC)c1	none
Cc1cc(C(C)(C)C)ccc1OCCCCN1CCCC1	MPTP inh 51 | MPTP counter inactive | MPTP swell DR 6.8 | MPTP counter DR 13
O=C(Nc1nc2c(F)cc(F)cc2s1)C1CCN(C(=O)c2ccc(F)cc2)CC1	none (no result: NR3A LBD binder)
O=C(Nc1cccc(S(=O)(=O)N2CCOCC2)c1)c1cc(S(=O)(=O)N2CCOCC2)c(Cl)cc1Cl	none (no result: TMEM16A act, ANO1 block)
O=C(c1cccc(NS(=O)(=O)c2ccccc2)c1)N1CCCC1	none
CC(C)NC(=O)C1(C)CCN1C(=O)c1ccc2c(c1)OCO2 (stereo unspecified)	none (no result: CRFR2-BP ag, NR3A LBD binder, TMEM16A act, CRFR2-BP antag, ANO1 block)
CCN1C(=O)C(CC(=O)Nc2ccc(OC)cc2)N(CCc2ccccc2)C1=S (stereo unspecified)	none
Cn1nc(-c2ccc(Cl)cc2)c2cc(C(=O)NCCCN3CCOCC3)sc21	MPTP inh 74 | MPTP counter inactive
Cc1ccc(SCC(=O)Nc2cc([N+](=O)[O-])ccc2O)cc1	CRFR2-BP ag 80, CRFR2-BP antag 92, ANO1 block 25, MPTP inh 102 | MPTP counter 99
Cc1ccc(SCc2c(C(=O)N/N=C/c3cccs3)nnn2-c2nonc2N)cc1	none (no result: NR3A LBD binder, TMEM16A act, ANO1 block)
O=C(c1ccccc1)c1ccc(Cn2cc(-c3ccccc3)nn2)cc1	MPTP inh 84.6 | MPTP counter 98.8
O=C(O)CC(c1ccc(Cl)cc1)N1Cc2ccccc2C1=O (stereo unspecified)	none
Cc1cccc(NC(=O)CCNC(=O)c2ccc(Br)cc2)c1C	none
COc1ccc(-c2ccc(CN3C(C(C)C)C(=O)N(Cc4cn(CC5CCCCC5)nn4)CCS3(=O)=O)cc2)cc1OC (stereo unspecified)	none (no result: NR3A LBD binder, TMEM16A act, ANO1 block)
Cn1c(N=Nc2ccc(N3CCOCC3)cc2)[n+](C)c2ccccc21	MPTP inh 81.2 (no result: ANO1 block) | MPTP counter 24.7
CCN(CC)c1ccc(C(=C2C=CC(=[N+](CC)CC)C=C2)c2ccc(N(CC)CC)cc2)cc1	NR3A LBD binder 351.4, TMEM16A act -6.62, MPTP inh 137.1 (no result: ANO1 block) | MPTP counter 74.4
Cc1ccccc1S(=O)(=O)NC(=O)C1(C)CCN1C(=O)C1CCCCC1 (stereo unspecified)	none (no result: CRFR2-BP ag, NR3A LBD binder, TMEM16A act, CRFR2-BP antag, ANO1 block)
CCc1ccc2cc(C)cc(C)c2n1	none (no result: CRFR2-BP ag, NR3A LBD binder, TMEM16A act, CRFR2-BP antag, ANO1 block)
COc1cccc(C(O)c2ncc(-c3ccccc3OC)[nH]2)c1 (stereo unspecified)	none (no result: CRFR2-BP ag, NR3A LBD binder, TMEM16A act, CRFR2-BP antag, ANO1 block)
CCn1c(=S)sc2c(=O)n(CC(=O)Nc3cc(OC)ccc3OC)c(C)nc21	none
FC(F)(F)c1cccc(NC(=S)NCC2COc3ccccc3O2)c1 (stereo unspecified)	NR3A LBD binder 23, MPTP inh 81 | MPTP counter 81
FC(F)(F)c1cccc(NC(=S)NNC(=S)NCc2ccccc2)c1	MPTP inh 79 | MPTP counter 72
O=C1CCCC2=C1C(c1ccc(Cl)cc1)C1C(=O)c3ccccc3C1=N2 (stereo unspecified)	MPTP inh 55 | MPTP counter 36
O=C1CN(S(=O)(=O)c2cc(C(=O)O)ccc2Cl)c2ccccc2N1	none
c1cncc(C2Nc3ccccc3-c3nc4ccccc4n32)c1 (stereo unspecified)	MPTP inh 59 | MPTP counter 88
O=S(=O)(NC1CC1)c1ccccc1	none
Cc1ccc(C)c(NC(=S)NC(NC(=O)OCc2ccccc2)C(Cl)(Cl)Cl)c1 (stereo unspecified)	NR3A LBD binder 15.3, MPTP inh 94.9 | MPTP counter 82.8
Cc1ccc(-c2noc(C3CCN(S(=O)(=O)c4ccc5c(c4)OCCO5)CC3)n2)o1	MPTP inh 52.4 | MPTP counter 63.8
CCN(CC)c1nc(NN)nc(Nc2ccc(C)c(Cl)c2)n1	none
Cc1ccc(S(=O)(=O)NC2=NCN(Cc3ccccc3)CN2)cc1	none
CCC1CCCCN1S(=O)(=O)c1ccc2c(c1)CCN2C(C)=O (stereo unspecified)	none
O=C(CSc1nnc(Cn2nnc3ccccc32)o1)N(Cc1ccc(F)cc1)c1ccccc1	ANO1 block 25, MPTP inh 85.2 | MPTP counter 93.8
Cc1cc(Nc2ccccc2)nc2cc(O)ccc12	none
CCn1ccnc1CNC(=O)C1CCC(=O)N(Cc2ccccc2F)C1 (stereo unspecified)	none
O=C(CSCc1ccc(Cl)cc1)Nc1cc([N+](=O)[O-])ccc1O	MPTP inh 99 | MPTP counter 88
COc1cc(/C=C(\C#N)c2nc3ccccc3[nH]2)cc(Br)c1OCc1ccccc1	NR3A LBD binder 17, MPTP inh 64 | MPTP counter 73
C[C@@H]1CN([C@H](C)CO)C(=O)CCCn2cc(nn2)CO[C@H]1CN(C)S(=O)(=O)c1ccccc1F	none (no result: CRFR2-BP ag, NR3A LBD binder, TMEM16A act, CRFR2-BP antag, ANO1 block)
O=C(/C=C/c1cc([N+](=O)[O-])ccc1OC(F)F)Nc1cccc(OC(F)F)c1	NR3A LBD binder 13, MPTP inh 99 | MPTP counter 72
CN(C(=O)c1ccc(NC(=O)Cc2ccc(NC(=O)C3CCCN(S(=O)(=O)c4cccc([N+](=O)[O-])c4)C3)cc2)cc1)C1CCCC1 (stereo unspecified)	none (no result: TMEM16A act, ANO1 block)
C[C@H](NC(=O)C1CCN(S(=O)(=O)c2ccccc2)CC1)C(=O)NCc1ccccn1	none
COc1ccc(C2(c3ccc(OC)cc3)NC(=O)N(CC(=O)NC(C)C)C2=O)cc1	none
C=CCCc1ccc(C#N)c(SCc2c(C(=O)OCC)c3cc(OC(C)=O)c(Br)cc3n2C)n1	MPTP inh 71 | MPTP counter 76
NC(=S)NC1CCS(=O)(=O)C1 (stereo unspecified)	none
Cc1ccc(NC(=O)c2cc(S(=O)(=O)NCCc3ccccc3)ccc2F)cc1Cl	NR3A LBD binder 24, MPTP inh 56 | MPTP counter 71
